target: AgAbp1; test: SPOT peptide array binding signal intensity (averaged, normalized) (arbitrary units (background-subtracted, floor 0; scale differs between SH3 domains)); higher = stronger binding of the SH3 domain to the peptide
Procedure, shortened: (§1)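 Detection of bound protein relied on anti-GST antibody, an HRP anti-mouse secondary and luminol, with imaging and quantification in Genespotter. The bound protein was GST-fused SH3 domains from four yeast species, incubated at 10 μg/ml overnight at 4°C in TBS-based blocking buffer on cellulose membranes carrying synthetic 15-mer peptides with cysteines replaced by serines. Binding signal is normalized, background-subtracted spot intensity averaged over replicates, in arbitrary units that differ between domains.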

Binder	SPOT peptide array binding signal intensity
KRNRLKILLPFLEQS	7

target: AgBbc1; test: as above
Procedure, shortened: as §1

Binder	SPOT peptide array binding signal intensity
KRNRLKILLPFLEQS	1.75

target: AgBem1-D1; test: as above
Procedure, shortened: as §1

Binder	SPOT peptide array binding signal intensity
KRNRLKILLPFLEQS	102

target: AgBzz1-D1; test: as above
Procedure, shortened: as §1

Binder	SPOT peptide array binding signal intensity
KRNRLKILLPFLEQS	9

target: AgBzz1-D2; test: as above
Procedure, shortened: as §1

Binder	SPOT peptide array binding signal intensity
KRNRLKILLPFLEQS	41

target: AgCyk3; test: as above
Procedure, shortened: as §1

Binder	SPOT peptide array binding signal intensity
KRNRLKILLPFLEQS	0.5

target: AgFus1; test: as above
Procedure, shortened: as §1

Binder	SPOT peptide array binding signal intensity
KRNRLKILLPFLEQS	1340

target: AgHof1; test: as above
Procedure, shortened: as §1

Binder	SPOT peptide array binding signal intensity
KRNRLKILLPFLEQS	30.5

target: AgHse1; test: as above
Procedure, shortened: as §1

Binder	SPOT peptide array binding signal intensity
KRNRLKILLPFLEQS	1380

target: AgLsb1; test: as above
Procedure, shortened: as §1

Binder	SPOT peptide array binding signal intensity
KRNRLKILLPFLEQS	3.5

target: AgLsb4; test: as above
Procedure, shortened: as §1

Binder	SPOT peptide array binding signal intensity
KRNRLKILLPFLEQS	126

target: AgMyo5; test: as above
Procedure, shortened: as §1

Binder	SPOT peptide array binding signal intensity
KRNRLKILLPFLEQS	0.5

target: AgNbp2; test: as above
Procedure, shortened: as §1

Binder	SPOT peptide array binding signal intensity
KRNRLKILLPFLEQS	102

target: AgRvs167; test: as above
Procedure, shortened: as §1

Binder	SPOT peptide array binding signal intensity
KRNRLKILLPFLEQS	2.33

target: AgSho1; test: as above
Procedure, shortened: as §1

Binder	SPOT peptide array binding signal intensity
KRNRLKILLPFLEQS	200

target: AgSla1-D1-D2; test: as above
Procedure, shortened: as §1

Binder	SPOT peptide array binding signal intensity
KRNRLKILLPFLEQS	49.5

target: AgSla1-D3; test: as above
Procedure, shortened: as §1

Binder	SPOT peptide array binding signal intensity
KRNRLKILLPFLEQS	12.5

target: CaAbp1-D1; test: as above
Procedure, shortened: as §1

Binder	SPOT peptide array binding signal intensity
KRNRLKILLPFLEQS	342

target: CaAbp1-D2; test: as above
Procedure, shortened: as §1

Binder	SPOT peptide array binding signal intensity
KRNRLKILLPFLEQS	154

target: CaBbc1; test: as above
Procedure, shortened: as §1

Binder	SPOT peptide array binding signal intensity
KRNRLKILLPFLEQS	27

target: CaBem1-D1; test: as above
Procedure, shortened: as §1

Binder	SPOT peptide array binding signal intensity
KRNRLKILLPFLEQS	≤ 0

target: CaBzz1-D1; test: as above
Procedure, shortened: as §1

Binder	SPOT peptide array binding signal intensity
KRNRLKILLPFLEQS	5

target: CaBzz1-D2; test: as above
Procedure, shortened: as §1

Binder	SPOT peptide array binding signal intensity
KRNRLKILLPFLEQS	66.8

target: CaCyk3; test: as above
Procedure, shortened: as §1

Binder	SPOT peptide array binding signal intensity
KRNRLKILLPFLEQS	3

target: CaFus1; test: as above
Procedure, shortened: as §1

Binder	SPOT peptide array binding signal intensity
KRNRLKILLPFLEQS	4760

target: CaHof1; test: as above
Procedure, shortened: as §1

Binder	SPOT peptide array binding signal intensity
KRNRLKILLPFLEQS	0.5

target: CaHse1; test: as above
Procedure, shortened: as §1

Binder	SPOT peptide array binding signal intensity
KRNRLKILLPFLEQS	57.2

target: CaLsb1; test: as above
Procedure, shortened: as §1

Binder	SPOT peptide array binding signal intensity
KRNRLKILLPFLEQS	9.75

target: CaLsb4; test: as above
Procedure, shortened: as §1

Binder	SPOT peptide array binding signal intensity
KRNRLKILLPFLEQS	21

target: CaMyo5; test: as above
Procedure, shortened: as §1

Binder	SPOT peptide array binding signal intensity
KRNRLKILLPFLEQS	3
